CYP2C19 act = cytochrome P450 2C19 (human) activation; P33261; recombinant CYP2C19, luciferin-H EGE luminescence; active compounds read high; 0 = fully inhibited enzyme, 1 = untreated enzyme; activation factor at 5 µM; 96,000 tested, under 10 active; AID 1025;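 active = activation factor of at least 2 at 5 µM in the primary screen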
CYP2C19 inh = inhibitors of human CYP2C19 | P33261 | inhibition, % at 5 µM | 96,000 tested, 21% active | CYP2C19 Supersomes, luciferin-H EGE luminescence, 30 min | AID 778;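 active = CYP2C19 inhibition above a set limit at 5 µM in the primary screen, cut at about 50% in these data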
CYP2C9 inhib = inhibitors of human CYP2C9 | P11712 | CYP2C9 Supersomes, luciferin-H conversion, luminescence | inhibition, % at 5 µM | 96,000 tested, 20% active;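 active = blocking of liver enzyme CYP2C9 beyond about 50% at 5 µM, limit read from the data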
Target sequence (P11712 whole entry, looked up): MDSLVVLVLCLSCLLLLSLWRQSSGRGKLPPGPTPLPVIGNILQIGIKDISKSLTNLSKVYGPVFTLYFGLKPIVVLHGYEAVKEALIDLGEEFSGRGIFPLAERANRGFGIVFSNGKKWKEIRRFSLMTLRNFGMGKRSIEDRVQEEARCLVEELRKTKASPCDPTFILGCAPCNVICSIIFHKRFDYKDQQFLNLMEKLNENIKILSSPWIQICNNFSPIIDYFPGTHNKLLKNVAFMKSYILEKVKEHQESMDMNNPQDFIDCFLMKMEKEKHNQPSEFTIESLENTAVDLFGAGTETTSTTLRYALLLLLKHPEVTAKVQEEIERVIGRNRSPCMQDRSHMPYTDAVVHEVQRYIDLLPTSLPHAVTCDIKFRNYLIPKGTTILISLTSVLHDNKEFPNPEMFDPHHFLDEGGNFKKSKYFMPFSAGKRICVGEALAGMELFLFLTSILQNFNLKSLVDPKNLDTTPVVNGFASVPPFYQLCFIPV
Cav32 inh = inhibitors of human Cav3.2 T-type calcium channel. Cav3.2-expressing cells, Fluo-4 calcium fluorescence FDSS; active compounds read low. AID 449739. O95180. B-score at 10 µM. 100,000 tested, 4% active;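 active = single-dose well whose peak fluorescence ratio is a statistical outlier from its plate by either plate-standardised score or position-corrected B-score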
CYP2C9 activ = increases human cytochrome P450 2C9 activity | activation factor at 5 µM | P11712 | 96,000 tested, 1.4% active | recombinant CYP2C9, luciferin-H conversion, luminescence; active compounds read high; factor 1 = untreated enzyme, 0 = blocked | AID 1024;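 active = activation factor of 2 or more for CYP2C9 at a 5 µM dose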
A number is an active result; 0 = inactive; - = no result shown. Rows were chosen to be rich in hits. Some 27% of all compounds tested hit in one or more screens of this group.

SMILES	CYP2C19 act	CYP2C19 inh	CYP2C9 inhib	Cav32 inh	CYP2C9 activ
CCOC(=O)N1CCC(N(C(=O)Nc2cccc(OC)c2)C(C)CC)CC1 (centres undefined)	0	55.8	0	0	0
Cc1ccc(Cn2nnnc2CN2CCC(c3nc4ccc(Cl)cc4[nH]3)CC2)cc1	0	89	90	-5.7	0
Cc1cccc(CN2CCN(CC(=O)NCc3ccc(F)cc3)C2=O)c1	-	-	-	0	-
CCCCC1=CC2=CC(=O)C(C)(OC(=O)CC)C(=O)C2=CN1CCc1ccc(Br)cc1 (centres undefined)	-	-	-	0	-
O=C(c1ccc(N2CN(C(=O)c3ccco3)c3nc4ccccc4nc32)cc1)N1CCOCC1	0	0	0	0	0
Cc1ccc2c(c1)[nH]c1c(=O)n(CCN3CCCCC3)cnc12	0	0	0	-	0
CC/C(=N\NC(=O)c1ccncc1)C12CC3CC(CC(C3)C1)C2	0	94	0	0	0
CC[C@H](C)[C@@H]1NC(=O)c2cc([N+](=O)[O-])cc(F)c2OCC[C@@H](C(N)=O)NC(=O)[C@H](CCCCN)NC1=O	-	-	-	0	-
COc1ccc([N+](=O)[O-])cc1NC1CCCCC1	0	0	0	-5	0
CCCCOc1ccc(CN2CCC(O)CC2)cc1	0	0	0	0	0
Cc1ccc(-c2cc(C(F)(F)F)n3nc(C(=O)NCCCn4ccnc4)cc3n2)cc1C	0	88	80	0	0
O=C(CN(c1ccccc1)S(=O)(=O)c1ccccc1[N+](=O)[O-])NN=C1CCCCCCC1	0	64	0	0	0
O=C(O)c1cccc(NS(=O)(=O)c2cccc3nsnc23)c1	0	0	0	0	0
COc1cc(C2c3c(oc4ccccc4c3=O)C(=O)N2Cc2ccncc2)ccc1O (centres undefined)	0	0	73	0	0
Cc1cc(C)n(S(=O)(=O)c2ccc(C(C)(C)C)cc2)n1	0	76.4	0	0	0
Cc1noc(C(=O)N2CCN(c3ccc(F)cc3)CC2)c1Cl	-	-	-	0	-
Cc1ccccc1NC(=O)/C=C/c1cccc(C(F)(F)F)c1	0	0	0	0	2.2
CCOc1cc(CNc2ccccc2SC)ccc1O	0	66.9	0	0	0
O=C(NC(NC(=O)c1ccccc1)C(=O)c1ccccc1)c1ccccc1	-	-	-	0	-
O=C(NCCN1C(=O)C2C3C=CC(C3)C2C1=O)Nc1ccc(Br)cc1 (centres undefined)	0	94	55	0	0
O=C(NCc1ccncc1)c1c(F)c(F)c(F)c(F)c1F	0	0	66.9	0	0
CCOC(=O)N1CCC(NC(=O)C2CCN(S(=O)(=O)c3cccc4cccnc34)CC2)CC1	0	0	0	0	0
O=C(O)CCC1OC(=O)C(O)=C1c1ccccc1 (centres undefined)	-	-	-	0	-
O=C(NC12CC3CC(CC(C3)C1)C2)c1cc2nc(-c3ccco3)cc(C(F)(F)F)n2n1	0	0	0	0	0
Cc1noc(/C=C/N(C)C)c1S(=O)(=O)N1CCCC(C(=O)NCc2cccs2)C1 (centres undefined)	0	0	68	0	0
SMILES	CYP2C19 act	CYP2C19 inh	CYP2C9 inhib	Cav32 inh	CYP2C9 activ
Cn1c(=O)n(Cc2ccccc2F)c2ccccc21	0	70	0	0	0
Cc1ccc(NC(=O)CSc2ncn(-c3ccccc3)n2)cc1C	-	-	-	0	-
Cc1ccc(C(c2nnnn2CCC(C)C)N2CCN(C)CC2)cc1 (centres undefined)	0	0	0	0	0
Cc1ccc2[nH]c3c(N4CCN(Cc5ccccc5)CC4)ncnc3c2c1	0	78	95	0	0
Cc1ccc(S(=O)(=O)N[C@@H](Cc2ccccc2)C(=O)CCl)cc1	-	-	-	0	-
COc1ccc2c(c1OC)C(=O)OC2CC(=O)c1ccc(O)cc1 (centres undefined)	0	72	0	-	0
Cn1c(=O)[nH]c(=O)c2c1nc(NCCCO)n2Cc1ccc(F)cc1	0	0	0	0	0
Cc1[nH]nc2c1C(=O)CC(C)(C)C2	0	0	0	-	0
CCCCOc1ccc(C(=O)N/C(=C\c2ccc(OC)cc2)C(=O)OCc2ccco2)cc1	0	0	65	-8.6	0
COC(=O)CCCCCC(CCC(=O)OC)NC(C)=O (centres undefined)	0	0	0	0	0
COc1ccc(CCNC(=O)CS(=O)Cc2nc(-c3cccs3)oc2C)cc1OC (centres undefined)	0	0	0	0	0
Cc1ccc2nc(NC(=O)CNS(=O)(=O)c3ccc(Br)s3)sc2c1	0	0	62.8	0	0
C=CCn1c(COc2ccc3c(c2)CCCC3)nnc1SCC(=O)Nc1cccc(SC)c1	0	0	50.6	-4.37	0
O=C(CNC(=O)Cn1ccc2ccccc2c1=O)NCCCN1CCN(c2cccc(Cl)c2)CC1	0	0	0	0	0
C=CCN1C(=O)CSc2ccc(C(=O)NCCC3=CCCCC3)cc21	0	0	51.6	0	0
CCC(Sc1nc2sc(C(=O)OC)c(C)c2c(=O)n1N)C(=O)NCC1CCCO1 (centres undefined)	0	94	93	0	0
CC1CCCCC1NC(=O)CSc1nc2ccccc2c(=O)n1Cc1ccco1 (centres undefined)	0	0	0	-	0
COc1ccc(S(=O)(=O)Cc2ccc(C(=O)N3CCN(c4ccccc4F)CC3)o2)cc1	0	0	89	0	0
CCCC(c1nnnn1CCc1ccccc1)N1CCN(C(=O)c2ccco2)CC1 (centres undefined)	0	0	0	0	0
O=C(NCc1cccnc1)C1c2ccccc2C(=O)N1Cc1ccco1 (centres undefined)	0	78	0	0	0
Cc1[nH]nc(-c2ccc(O)cc2O)c1Oc1ccccc1	0	100.4	98.9	-4.55	0
O=C(OCCn1cncn1)c1cc2ccccc2oc1=O	0	0	0	0	0
CCc1nnc(NC(=O)CSc2nc3c(c(=O)n2CC)SC(C)C3)s1 (centres undefined)	0	0	0	0	0
Cn1nc(C(F)(F)F)c(/C=N/OC(=O)c2ccccc2)c1Cl	0	0	0	0	0
COc1cc(S(=O)(=O)NC2CCCC2)c(OC)cc1Cl	0	98.6	0	0	0
SMILES	CYP2C19 act	CYP2C19 inh	CYP2C9 inhib	Cav32 inh	CYP2C9 activ
CC(NC(=O)NCc1cccnc1)(C(F)(F)F)C(F)(F)F	0	76.6	0	0	0
Cc1sc(/N=C/c2ccccc2O)c(C#N)c1C	0	0	0	-	0
Cc1ccc2nc3c(cc2c1)CN(Cc1ccco1)C(=NCC1CCCO1)S3 (centres undefined)	0	52	79	0	0
COc1ccc(OC)c(NC(=O)c2ccccc2OC(C)=O)c1	-	-	-	0	-
CN(C)S(=O)(=O)c1ccc(NC(=O)Cn2c(-c3ccccc3)noc2=O)cc1	0	78	95	0	0
COc1ccc2[nH]c(=O)c(CN(Cc3cccnc3)C(=O)Nc3ccccc3)cc2c1	0	88	88	0	0
Cc1ccc(CNc2nc3ccccc3n3nnnc23)cc1	0	0	0	-	0
Cn1c(/C=C/c2ccc([N+](=O)[O-])o2)nc2ccccc2c1=O	-	-	0	0	0

Compound activity: PubChem, several laboratories
